# Experimental data reported in the supplement of paper PMC10338343.
# ± gives the standard deviation. In all, about 8,200 sequences were measured (“pre-steady-state target cleavage rate”: median about 0.024, highest 2% from about 1.3 on). The sample holds the highest values, similar sequences and a random draw of the others, so the mix is not that of the screen.
# Test system: MIWI (PIWIL1) piRISC loaded with L1MC piRNA (30 nt)
# Experiment: pre-steady-state target cleavage rate (min^-1); MIWI and MILI are mouse PIWI proteins and EfPiwi is from a freshwater sponge; tags in brackets are library labels; higher = faster piRNA-guided slicing of the target
# Settings: guide: L1MC piRNA 5'p-UAACUAAAUACUAUGCAAGCUGUAGGUCCU
# Description: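 Cleave-'n-Seq: a library of target RNAs (target site embedded in constant flanks, ACAGCATTCCGCGTTAGTGATATCCG... 5' flank; DNA-blocked outside the site) at 0.1 nM was incubated with 1 nM active mouse MILI or MIWI piRISC (synthetic 5'-monophosphorylated piRNA guide) with or without 500 nM mouse GTSF1 at 33 °C for 1 min to 16 h. Uncleaved targets were sequenced and normalised to non-target controls, and the pooled three trials were fitted to a burst-and-steady-state model to give the pre-steady-state cleavage rate (min^-1; k3 is constrained to at most 1e-4). Sequence is the target site only; target names encode pairing extent (gX:gY) and contiguous / 1-mismatch / 2-mismatch / bulge geometry. Fits with R² ≤ 0 are excluded.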
# [1] = auxiliary factor: 500 nM mouse GTSF1
# [2] = auxiliary factor: none (no GTSF1)
Sequence,pre-steady-state target cleavage rate [1],pre-steady-state target cleavage rate [2]
UGGACCUACAGCUUGCAUAGUAUUUAGUUU [g2:g29:cont:t1U],1.62 ± 0.082,0.0974 ± 0.02
UGGACCUACACGUUGCAUAGUAUUUAGUAA,0.575 ± 0.039,0.00987 ± 0.0024
UCCUGGAUCAGCUUGCAUAGAAUUUAGUUA,0.258 ± 0.028,0.0291 ± 0.0088
UGCACCUACAGCUUGCAAAGUAUUUAGUUA,1.23 ± 0.08,0.0409 ± 0.0074
UCGUCGUACAGCUUGCAUAGUAUUUAGUUA,1.31 ± 0.067,0.0685 ± 0.012
UCCUGGAUGUGCUUGCAUUGUAUUUAGAUA,0.0181 ± 0.0038,0.0063 ± 0.0025
UCCUGGAUGAGCUUGCAUAGUAUAUUAGUUA,0.464 ± 0.04,0.00823 ± 0.004
UCCUGGAACACCUUGCUUAGUAUUUAGUUA,0.239 ± 0.032,0.00546 ± 0.0019
UCCACCAACAGCUUCCAUAGUAUUUAGUUA,0.0426 ± 0.015,0.00399 ± 0.0017
ACGACCUUCAGCUUGCAUAGUAUUUAGUUA,1.45 ± 0.042,0.0921 ± 0.015
UCCUGCUACAGCUUGCAUAGUAUUUAGUUG [g2:g25:cont:t1G],0.229 ± 0.019,0.0367 ± 0.0072
UCCUCCUACAGCUUGCAUAGUAUUUAGUUA [g2:g26:cont:t1A],1.32 ± 0.052,0.0816 ± 0.015
UCGUCCAACAGCUUGCAUAGUAUUUAGUUA,1.4 ± 0.044,0.0771 ± 0.014
UCCACCUACAGCUUGCAUAGUAUUUAGUUA [g2:g27:cont:t1A],0.987 ± 0.051,0.0744 ± 0.015
UGCACCUACAGCUUGCAUUGUAUUUAGUUA,0.808 ± 0.057,0.0286 ± 0.0068
AGGACCUACAGCUAUGCAUAGUAUUUAGUUA,0.962 ± 0.052,0.0545 ± 0.011
UCCAUCUACAGCUUGCAUAGUAUUUAGUUA,0.731 ± 0.031,0.0538 ± 0.0076
UCCACCUACAGCUCGCAUAGUAUUUAGUUA,1.11 ± 0.043,0.0579 ± 0.012
UCCAGCUACAGCUUGCAUAGUAAUUAGUUA,0.475 ± 0.038,0.0163 ± 0.0027
AGGACCUACAGCUUGCAUGAGUAUUUAGUUA,0.194 ± 0.068,
UCCUGCUACACGAUGCAUAGUAUUUAGUAA,0.396 ± 0.032,

Sequence,pre-steady-state target cleavage rate [1],pre-steady-state target cleavage rate [2]
UGGACCUACAGCUUGCUAGUAUUUAGUUA,0.0515 ± 0.013,0.00386 ± 0.0022
UCCUGGAUGUCGAACGUAACUAUUUACUUA,< 0.0001,
UCGACCUACAGCAUGGAUAGUAUUUAGUUA,1.59 ± 0.076,0.0294 ± 0.005
UGGACCUACAGCUUGCAUAGUUUUUACUUA,0.0927 ± 0.013,0.0125 ± 0.0027
UGGGACCUACAGCUUGCAUAGUAUUUAGUUA,1.11 ± 0.1,0.134 ± 0.033
UCCUGGAAGAGCUUCCAUAGUAUUUAGUUA,0.255 ± 0.058,
AGGACCUACAGCUUGCUAUAGUAUUUAGUUA,0.137 ± 0.037,
UCCUCCUAUCAGCUUGCAUAGUAUUUAGUUA,1.49 ± 0.072,0.0492 ± 0.011
AGGACCAACAGCAUGCAUAGUAUUUAGUUA,1.39 ± 0.048,0.0703 ± 0.016
UCGAGCUACAGCAUGCAUAGUAUUUAGUUA,1.19 ± 0.054,0.0332 ± 0.0062
UCCAGCUACAGCUUGCAUAGUAUUUAGUUA,0.682 ± 0.042,0.0438 ± 0.0056
UCCUGGAUGUCCUUGCAUAGUAUUGAGUUA,0.142 ± 0.031,0.00653 ± 0.0024
UGGACCUACAGCUUGCAUAGUAUAUAGUAA,0.356 ± 0.038,0.012 ± 0.0037
UCCACCUACAGCCUGCAUAGUAUUUAGUUA,1.15 ± 0.033,0.0634 ± 0.01
UCCUGGAACAGCUUGCUUAGUAAUUAGUUA,0.485 ± 0.041,0.0141 ± 0.0051
UCCUGGAUCAGCUUGCUAUAGUAUUUAGUUA,0.00584 ± 0.0043,
UCCUGGAUGUCCUUGCAUAGUAUUUAGUCA,0.0473 ± 0.011,0.00568 ± 0.0021
UCCACCUACCGCUUGCAUAGUAUUUAGUUA,1.11 ± 0.05,0.0544 ± 0.0086
UCCUGGUUCAGCUUGCAUAGUUUUUAGUUA,0.242 ± 0.031,0.0386 ± 0.0094
UCCACCUACAGCUUGCUUAGAAUUUAGUUA,0.2 ± 0.025,0.00583 ± 0.0018
UCCUGGAUGAGCUUGCAUUGUAUUUACUUA,0.0649 ± 0.016,0.00906 ± 0.0031

Sequence,pre-steady-state target cleavage rate [1],pre-steady-state target cleavage rate [2]
AGGACCUCACAGCUUGCAUAGUAUUUAGUUA,1.28 ± 0.064,0.102 ± 0.017
AGGCCCUACAGCUUGCAUAGUAUUUAGUUA,1.15 ± 0.058,0.115 ± 0.018
UGGAUCUACAGCUUGCAUAGUAUUUAGUUA,1.57 ± 0.062,0.0958 ± 0.019
UCGACCUACAGCAUUGCAUAGUAUUUAGUUA,1.19 ± 0.082,0.0581 ± 0.012
UCCUGCUUGAGCUUGCAUAGUAUUUAGUAA,0.491 ± 0.051,0.0206 ± 0.004
UCCACCUACAGCUUGGAUAGUAUUUAGUUA,1.44 ± 0.056,0.0469 ± 0.0082
AGGUCCUACAGCUUGGAUAGUAUUUAGUUA,1.39 ± 0.072,0.079 ± 0.014
UGGACCUUACAGCUUGCAUAGUAUUUAGUUA,1.58 ± 0.095,0.0853 ± 0.016
UCCUGGAACAGGUUGCAUAGUAUUUACUUA,0.164 ± 0.023,0.0109 ± 0.0022
UGGACGAUCAGCUUGCAUAGUAUUUAGAAA,0.499 ± 0.048,0.0141 ± 0.0042
AGGACCUACAGCAUGCAUAGUAUUUAGAAA,0.577 ± 0.059,0.00715 ± 0.0031
UCCUGGAUGUCCUUUCAUAGUAUUUAGUUA,0.0134 ± 0.004,
UCGACCUACUGCUUGCAUAGUAUUUACUUA,0.278 ± 0.017,0.0322 ± 0.0038
UGGACCUACAGCUUGCAUAGUUAUUUAGUUA,0.0473 ± 0.0076,0.00533 ± 0.0021
UCCUCGAACAGCUUGCAUAGUAUUUAGAAA,0.474 ± 0.043,0.00694 ± 0.0025
UCGACCUACAGCUUGGAUAGUAUUUAGUAA,0.859 ± 0.043,0.0299 ± 0.0054
UCCAGGAACAGCUUGCAUAGUAUUUAGUAA,0.57 ± 0.047,0.0391 ± 0.0081
UCCUGGAUCAGCAUGCAUAGUAUUUAGAUA,0.375 ± 0.034,0.00494 ± 0.0022
UCCUCCUACAGCUUGCAUAGUAUUUAGUUC [g2:g26:cont:t1C],1.09 ± 0.039,0.0511 ± 0.011
